# PubChem BioAssay (Tox21)
# Results filed as inconclusive are left out. Calls of active or inactive are those of the source. The call rests on the fitted dose curve; in most records, active means well fitted cell-killing curve with a large enough effect in the repeat runs; inconclusive means weak or mixed curves, or effect the other way; inactive means no such curve, though single readings can be large or run the other way.
# Test: Caspase-3/7 induction in CHO-K1 cells by small molecules, qHTS cell viability counter screen (AID 1346979); further: nearly all actives have a fitted effect of over 35% in size
# Settings: CellTiter-Fluor fluorescence, 17 h; series mostly up to 92.4 µM; activity change, negative = cytotoxicity: at the top concentration
# From the text: National Center for Advancing Translational Sciences [NCATS]
# NIH Chemical Genomics Center [NCGC]
# U.S. Environmental Protection Agency [EPA]
# National Institutes of Environmental Health Sciences [NIEHS]
# National Toxicology Program [NTP]
# U.S. Food and Drug Administration [FDA]
# Apoptosis is a process of programmed cell death and plays a central role in the development of multicellular organisms. It is a highly regulated process and induces cell death by activating caspases, which are the members of cysteine aspartic acid-specific protease (caspase) family. Caspases involved in apoptosis are classified by their mechanism of action as initiator caspases (caspase-2, -8, -9 and -10) and executioner caspases (caspase-3, -6, and -7). Inhibition of apoptosis results in number of cancers, autoimmune diseases, inflammatory diseases and viral infection. To identify small molecule compounds that induce apoptosis, a homogeneous, luminescent Caspase-Glo 3/7 assay was used. Wild type CHO-K1 cells were used to screen Tox21 libraries for identifying caspase-3/7 activity inducers. Also cytotoxicity of the compounds was tested in parallel by measuring the cell viability using CellTiter-Fluor assay system in the same wells.
# Tox21 Assay Protocol Summary:
# CHO-K1 cells were dispensed at 1,500 per well in 5uL of culture medium into white solid bottom 1536-well plates (Corning Life Sciences, Corning, NY) using a Multidrop Combi (Thermo Scientific, Waltham, MA) dispenser. The assay plates were incubated at 37 C and 5% CO2 for 5hr, and then 23nL of compounds dissolved in DMSO and positive control were transferred using a Pintool station (Wako, San Diego, CA). The assay plates were incubated at 37C and 5% CO2 for 17hr. For cytotoxicity read, after 16hr incubation at 37C, 1uL CellTiter-Fluor reagent (Promega Corporation, Madison, WI) was added to each well of the assay plates using Flying Reagent Dispenser (FRD, Aurora Discovery, San Diego, CA). After 1hr incubation at 37C and 5% CO2, the fluorescence signal was quantified using a ViewLux plate reader (PerkinElmer, Shelton, CT).
# On the % scale 0 is the no-effect control and ±100 the full control effect.
row,SMILES,"activity change, negative = cytotoxicity"
1,C#CC(C)(O)CC(C)C (stereo not given),0.688% (inactive)
2,COc1ccc2cc(C=O)ccc2c1,7.33% [at 42.5 µM] (inactive)
3,NS(=O)(=O)c1cc(C2(O)NC(=O)c3ccccc32)ccc1Cl (stereo not given),0.459% [at 42.5 µM] (inactive)
4,COc1ccc(COC=O)cc1,9.61% (inactive)
5,C[C@H](O)C(=O)Nc1c(I)c(C(=O)NC(CO)CO)c(I)c(C(=O)NC(CO)CO)c1I,1.97% [at 42.5 µM] (inactive)
6,CCCCCCC(=O)OCC,2.57% (inactive)
7,O=c1[nH]c2ccccc2c(=O)n1CCCl,12.5% [at 42.5 µM] (inactive)
8,CCCCCN(CCCCC)C(=O)C(CCC(=O)O)NC(=O)c1ccc(Cl)c(Cl)c1 (stereo not given),0.895% [at 42.5 µM] (inactive)
9,CN(C)N=Nc1ccccc1,13.6% (inactive)
10,CCCc1ccc(N)cc1,-0.279% (inactive)
11,CC(C)CCCC(C)NCCC(C)C (stereo not given),6.23% [at 42.5 µM] (inactive)
12,O=C(O)c1ccc[n+]([O-])c1,6.73% [at 42.5 µM] (inactive)
13,CC/C=C\C#N,9.29% (inactive)
14,N[C@@H](CS)C(=O)O,8.33% (inactive)
15,Cc1ccccc1Br,-0.0006% (inactive)
16,CN(C)C(=O)Nc1ccccc1,1.81% (inactive)
17,C[C@H]1O[C@@H](n2cc(F)c(=O)[nH]c2=O)[C@H](O)[C@@H]1O,5.3% [at 42.5 µM] (inactive)
18,C=CCSCC1Nc2cc(Cl)c(S(N)(=O)=O)cc2S(=O)(=O)N1 (stereo not given),5.53% [at 42.5 µM] (inactive)
19,CO[Si](CCCNCCC[Si](OC)(OC)OC)(OC)OC,0.122% (inactive)
20,CC(C)=CC(=O)O,-2.7% (inactive)

row,SMILES,"activity change, negative = cytotoxicity"
1,CCOC(=O)Nc1ccc2c(c1)N(C(=O)CCN1CCOCC1)c1ccccc1S2,-10.9% [at 42.5 µM] (inactive)
2,CC1=CCC2C(C1)C2(C)C (stereo not given),1.83% (inactive)
3,CCCCC1CCCCC(=O)O1 (stereo not given),0.378% (inactive)
4,c1ccc(CCCc2ccccn2)cc1,8.83% (inactive)
5,Cc1ncc(CSSCc2cnc(C)c(O)c2CO)c(CO)c1O,4.84% [at 42.5 µM] (inactive)
6,NC(N)=NS(=O)(=O)c1ccc(N)cc1,5.09% [at 42.5 µM] (inactive)
7,CC(O)CN(CCCN(C)C)CCCN(C)C (stereo not given),7.89% (inactive)
8,CC(C)(O)C(=O)c1ccc(OCCO)cc1,4.98% (inactive)
9,CC(C)(C)OC(=O)N1C[C@@H](F)C[C@H]1C(=O)O,-0.908% (inactive)
10,C=C(C)C1CC=C(C)C(O)C1 (stereo not given),0.359% (inactive)
11,CCN1CCN(c2cc3c(cc2F)c(=O)c(C(=O)O)cn3C2CC2)CC1,7.71% [at 42.5 µM] (inactive)
12,Cc1nccn1CC1CCc2c(c3ccccc3n2C)C1=O (stereo not given),4.89% [at 42.5 µM] (inactive)
13,CCCCCCCCN(C)CCCCCCCC,14% (inactive)
14,CCC(C(=O)NC(N)=O)c1ccccc1 (stereo not given),12.7% (inactive)
15,Oc1ccc2c(c1)OC[C@@H](N1CCC(O)(c3ccc(F)cc3)CC1)[C@H]2O,2.5% [at 42.5 µM] (inactive)
16,O=C1CC2(CCCC2)CC(=O)N1,9.08% [at 42.5 µM] (inactive)
17,CO,6.6% (inactive)
18,CO[Si](OC)(OC)OC,-1.53% (inactive)
19,CNC(=O)c1c(I)c(NC(=O)CCCCC(=O)Nc2c(I)c(C(=O)O)c(I)c(C(=O)NC)c2I)c(I)c(C(=O)O)c1I,10.7% [at 42.5 µM] (inactive)
20,Cc1onc(-c2ccccc2)c1-c1ccc(S(N)(=O)=O)cc1,4.54% [at 42.5 µM] (inactive)
